Data on 85 compounds can be found in PubChem BioAssay AID463173 (ICCB-Longwood Screening Facility, Harvard Medical School, 2010).

The structures appear in SMILES notation. The whole screen tested about 52,000 compounds, of which about 1,700 (3.3%) were called active. Only a selection was taken, and actives are over-represented in it overall. Unmarked numbers belong to inactive results. Rule as the data show it: active = survival mostly below about 52% (no sharp cut-off); inactive = mostly above about 56%.

This assay relates to Wild type. Kind of assay: growth inhibition of S. aureus wild type versus tarO mutant, primary screen, teichoic acid synthesis inhibitors, RN4220, OD600 (AID 463173). The settings on record: S. aureus RN4220 wild type/DeltatarO growth, OD600, 18 h, hits give low values, screened at 18.75 µg/mL (by protocol).
As for `CC1Cc2cc(S(=O)(=O)N(C)c3ccc(Br)cc3)ccc2N1C(=O)C1CC1` (stereo not given), the survival is 106%.

Take `CC(=O)c1cccc(NC(=O)C2CCN(S(=O)(=O)c3ccc4[nH]c(=O)ccc4c3)CC2)c1`: the survival was 75%.

`CCSc1nc2ccc(C)cc2cc1C#N`: the survival was 111%.

Consider `Cc1ccc(NS(=O)(=O)c2ccc3[nH]c4c(c3c2)CCCCC4)cc1`, for which the survival is 84%.

For the compound `COc1cc(OC)c(NC(=O)Cn2cnc3c(nc4n3CCCCC4)c2=O)cc1Cl`, the survival is 59%.

As for `CCOCN(C(=O)Cn1c(CC(C)C)nc2ccccc21)c1c(C)cccc1CC`, the survival is 5% (active).

For the compound `CCOC(=O)c1c(NC(=O)C(C)Oc2ccccc2F)sc(C(C)=O)c1C` (stereo not given), the survival was 65%.

Consider `Cc1ccccc1C(=O)Nc1sc2c(c1C(=O)N1CCC(C)CC1)CCC(C)C2` (stereo not given), for which the survival is 0% (active).

For the compound `CCOc1ccccc1CNC(=O)CCc1c(C)nn(-c2ccc(N3CCCC3)nn2)c1C`, the survival is 71%.

On to `CC1=Nc2cc(C(=O)N3CCCCC3)ccc2Sc2ccc(C)cc21`, for which the survival is 3% (active).

On to `CCC(C(=O)NCc1cc(OC)ccc1OC)n1nc(C)c2sc3ccccc3c2c1=O` (stereo not given), for which the survival is 87%.

With `CCc1cnc2c(c1SCCC(C)C)c(=O)n(C)c(=O)n2C`, the survival is 79%.

Turning to `c1ccc(Cn2nnnc2C(c2cccnc2)N2CCN(c3ccccc3)CC2)cc1` (stereo not given), the survival is 113%.

Consider `Cc1cccc(NC(=O)c2c(Br)sc3c2CCCC3)c1`, for which the survival is 0% (active).

Consider `COC(=O)c1cccnc1-n1c(=O)c2cccnc2n(CC(=O)Nc2ccccc2F)c1=O`, for which the survival was 84%.

With `CC(C)(C)OC(=O)N1CCC(c2c(C(=O)NC3CCN(Cc4ccccc4)CC3)cnn2-c2ccc(F)cc2F)CC1`, the survival was -4% (active).

In the case of `O=C(NC1CCCCC1)c1cc(Nc2cccc(C(F)(F)F)c2)nc2ccccc12`, the survival is 72%.

Take `O=C(CN(C(=O)c1csnn1)c1ccccc1)NCc1ccc2c(c1)OCO2`: the survival was 114%.

`CCCCN(CCCNC(=O)CN1N=C(c2ccccc2)CCC1=O)c1ccccc1`: the survival is 72%.

Take `CCOc1ccc(NC(=O)c2cc3c(C)nn(-c4ccccc4)c3s2)cc1`: the survival was 78%.

`CC1CCN(c2nc3ccc(C(=O)N4CCN(c5ccccc5)CC4)cc3s2)CC1`: the survival is 64%.

On to `Cc1ccc(-c2nnn3c2nc(N2CCC(C)CC2)c2ccccc23)cc1`, for which the survival was -2% (active).

As to `CC1CCN(C(=O)CN(C)S(=O)(=O)c2ccc3ccccc3c2)CC1`, the survival was 115%.

As for `Cc1ccc(CNC(=O)C2CCCN(Cc3nc(-c4cccc(C)c4)oc3C)C2)cc1` (stereo not given), the survival was 4% (active).

Regarding `O=C(c1cc2c(Cl)nc3ccccc3c2s1)N1CCCCC1`, the survival is 58%.

On to `O=S(=O)(Nc1ccc2oc3c(c2c1)CCCC3)c1cc(Cl)ccc1Cl`, for which the survival is 46%.

With `Cc1ccc(CNC(=O)CSc2c3c(nc4cc(Cl)ccc24)CCCC3)cc1`, the survival was 83%.

Consider `CCOC(=O)c1oc2c(c1C)-c1nn(Cc3cccc(Cl)c3)cc1CC2`, for which the survival is 66%.

In the case of `CCC(C)c1ccc(OCC(=O)Nc2cccc(-c3nc4ncccc4o3)c2)cc1` (stereo not given), the survival was 6% (active).

As for `CCOc1ccc(-c2nc3c(c(SCC(=O)N4CCCCC4)n2)Cc2cccc(OC)c2O3)cc1`, the survival was 75%.

On to `CCN(CC)c1ccc(NC(=O)c2sc3ccccc3c2Cl)cc1`, for which the survival was 15% (active).

As for `COc1ccccc1CNC(=O)c1ccc(CN2CC(=O)N3CCCCC3C2=O)cc1` (stereo not given), the survival was 72%.

For the compound `CCN1CCN(CCCNC(=O)Cn2c(-c3cccs3)cc3cc(F)ccc32)CC1`, the survival is 126%.

For `COc1cccc(-c2ccc3c(N)c(C(=O)c4ccc(Cl)cc4)sc3n2)c1`, the survival is 39%.

Turning to `Cc1ccc(Cl)cc1NC(=O)Nc1nnc(N(C)Cc2ccccc2)s1`, the survival was 93%.

Consider `COc1ccc(C2CC(=O)N(Cc3ccc(F)cc3)c3ccccc3S2)cc1` (stereo not given), for which the survival was 30%.

For the compound `COc1cccc(-c2nc3c(c(SCc4ccccc4)n2)Cc2c(CO)cnc(C)c2O3)c1`, the survival was 101%.

For `O=S(=O)(NCc1nc2cccnc2n1Cc1ccccc1Cl)c1ccc(F)c(Cl)c1`, the survival is 76%.

On to `COc1ccc(NC(=O)c2oc3ccc(S(=O)(=O)N4CCCCC4)cc3c2C)cc1Cl`, for which the survival is 73%.

In the case of `CCOC(=O)c1ccc2ncc(C(=O)OCC)c(Nc3ccc(C)c(Br)c3)c2c1`, the survival is 72%.

As for `CCOC(=O)CC(NC(=O)Cn1nnc(-c2ccc(C(F)(F)F)cc2)n1)c1ccc(C)cc1` (stereo not given), the survival was 87%.

In the case of `CCOC(=O)c1c(NC(=O)CCCOc2ccc(C(C)(C)C)cc2)sc2c1CCC2`, the survival was 7% (active).

Take `COc1ccccc1OC(C)C(=O)N1CCC(c2nc3ccccc3s2)CC1` (stereo not given): the survival is -2% (active).

Regarding `Cc1cccc(C)c1OC(=O)CSc1nnc(-c2cccs2)o1`, the survival is 83%.

For `CCOc1ccc(CNC(=O)CCn2c(=O)c3cccn3c3cccnc32)cc1`, the survival was 93%.

In the case of `CCOc1ccc(-c2nc(SCC(=O)Nc3ccc4c(c3)OCO4)c(-c3ccc(F)cc3)[nH]2)cc1`, the survival is 98%.

Consider `CCOc1cc(CNc2ccc(O)cc2)cc(Br)c1OCc1ccccc1`, for which the survival was -5% (active).

On to `CCOC(=O)c1c(NC(=O)CS(=O)(=O)c2ccc(C)cc2)sc2c1CCCCC2`, for which the survival is 87%.

As for `Cc1nc2c(C(=O)NCCc3ccc(Cl)cc3)c[nH]n2c(=O)c1Cc1ccc(Cl)cc1`, the survival was -14% (active).

Turning to `CC(=O)C1=C(c2ccc(Cl)c(Cl)c2)N(C(C)=O)n2c(nnc2-c2ccccc2)S1`, the survival was 83%.

As for `c1ccc2sc(N3CCN(Cc4nnnn4C4CCCC4)CC3)nc2c1`, the survival was 104%.

Regarding `CCOc1ccc(-n2c(-c3ccc(OC)cc3)cc3c2CC(C)(C)CC3=O)cc1`, the survival is 41%.

Turning to `Cc1ccc(S(=O)(=O)NCC(Nc2cccc(Cl)c2)c2ccccc2)cc1` (stereo not given), the survival is 68%.

Take `CCn1c2ccccc2c2cc(NC(=O)COc3cc(C)ccc3C)ccc21`: the survival was 18%.

As for `COc1ccc(C2C=C(c3ccccc3)Nc3nc(NS(=O)(=O)c4ccc(C)cc4)nn32)cc1` (stereo not given), the survival was 66%.

For the compound `Cc1nn(CC(=O)NCc2ccccc2Cl)c(=O)c2nn(-c3ccccc3)c(C)c12`, the survival was 130%.

Turning to `COc1cc2ccccc2cc1C(=O)Nc1cc(-c2nc3ccccc3o2)ccc1C`, the survival is 126%.

`N#Cc1cccc(NC(=O)C2CCN(c3cnccn3)CC2)c1`: the survival is 105%.

`O=C(c1ccccc1)N1CCCC(c2nc3c(nnn3Cc3ccc(F)cc3F)c(=O)[nH]2)C1` (stereo not given): the survival is 104%.

Regarding `CCOCCc1nn2c(=O)cc(COC(=O)c3ccc4c(c3)OCO4)nc2s1`, the survival was 133%.

As to `COc1ccc(-c2cc(C(=O)Nc3sc4c(c3C#N)CCCC4)no2)cc1OC`, the survival is 80%.

As to `Cc1ccc(NC(=O)Nc2cn(C)c(=O)c3ccccc23)c(Cl)c1`, the survival was 69%.

For `CC(=O)c1ccc(NC(=O)c2cc3c([nH]c2=O)CC(c2ccccc2)CC3=O)cc1` (stereo not given), the survival was 85%.

As for `CCOc1ccc(NC(=O)N2CCC(CN3CCCCCC3)CC2)cc1`, the survival is 111%.

In the case of `CCN(CC)C(=O)c1cc(-c2ccc(Cl)cc2)on1`, the survival is 51%.

Take `CCC(=O)N1CCc2cc(CNS(=O)(=O)c3cccs3)ccc21`: the survival was 89%.

On to `O=C(Nc1cc(-c2nc3ccccc3o2)ccc1Cl)c1sc2c([N+](=O)[O-])cccc2c1Cl`, for which the survival was 96%.

As to `O=C(Nc1ccc2c(c1)N(C1CCCC1)C(=O)c1ccccc1S2)c1ccccc1`, the survival is 75%.

`CCOC(=O)c1cnc(N2CCN(c3cccc(C)c3C)CC2)c2ccccc12`: the survival was 85%.

With `CCCCCOc1ccc(/C=C/C(=O)Nc2sc(C(C)=O)c(C)c2C(=O)OCC)cc1OC`, the survival is 76%.

Turning to `COc1ccc(C(C)=O)cc1CSc1nc(NCCc2ccccc2)c2ccccc2n1`, the survival is 47%.

`Cc1ccccc1CNC(=O)C1CCN(c2nn3cc(-c4ccc(F)cc4)nc3s2)CC1`: the survival was 66%.

As for `COc1ccc(NC(=O)c2noc3c2CCCC3)cc1Cl`, the survival is 82%.

Turning to `C=C(C)Cn1c(SCC(=O)c2ccccc2)nc2sc3c(c2c1=O)CCCC3`, the survival was 84%.

`COC(=O)c1cc2oc(C)cc2n1Cc1ccccc1Cl`: the survival was -2% (active).

For the compound `FC(F)(F)c1cccc(N2CCN(c3nc4ccccc4n4cnnc34)CC2)c1`, the survival was 2% (active).

Turning to `Cc1ccc(Cn2c(CO)cnc2SCC(=O)NCc2ccccc2Cl)cc1`, the survival was 80%.

As to `CCc1ccc(OCCn2c(C3CC(=O)N(Cc4ccc(F)cc4)C3)nc3ccccc32)cc1` (stereo not given), the survival is -14% (active).

As to `Clc1ccc(NCc2nc3ccccc3n2CCOc2ccccc2)cc1`, the survival is 74%.

`CCc1ccc(CNC(=O)CN2C(=O)CSc3c2c(C)nn3-c2ccccc2)cc1`: the survival is 125%.

Regarding `CCc1nn2c(=O)cc(COC(=O)Cc3ccccc3)nc2s1`, the survival was 59%.

Regarding `COc1ccc2c(c1)-c1nc(NC(=O)c3ccc(Cl)cc3)sc1CC2`, the survival was 93%.

Regarding `COc1ccc(CC(=O)Nc2sc3c(c2C(=O)Nc2cccc(C)c2)CCCCC3)cc1`, the survival was 63%.

As for `Cc1ccc(Cn2c(C)c3cnn(CC(=O)N4CCN(c5cc(C)ccc5C)CC4)c(=O)c3c2C)cc1`, the survival was 65%.

For the compound `Cc1ccc2nc(NN)nc(-c3ccccc3)c2c1`, the survival was 100%.
